Drawing on PMC11006913, this text covers binding signal for 4 sequences.

Holding throughout (assay): PBM; 200 nM protein, PBS
Holding throughout (details): dsDNA, one strand shown

Assay [1] concerns the target HESX1 (Homo sapiens, UniProt Q9UBX0 95-180, R165K).
Assay [2] has as its target SHOX (Homo sapiens, UniProt O15266 103-189).
A further assay deals with ALX4 (Homo sapiens, UniProt Q9H161 200-286, Q225E).
For assay [3], the target named is HESX1 (Homo sapiens, UniProt Q9UBX0 95-180).
The target in a further assay is MSX2 (Homo sapiens, UniProt P35548 130-214, R199I).
The target in assay [4] is ALX1 (Homo sapiens, UniProt Q15699 118-204, L144V).
For assay [5], the target named is ALX3 (Homo sapiens, UniProt O95076 139-225, N203Q).
The target of assay [6] is SHOX (Homo sapiens, UniProt O15266 103-189, R173C).
In assay [7] the target is ALX1 (Homo sapiens, UniProt Q15699 118-204, L144R).
Assay [8] has as its target ALX3 (Homo sapiens, UniProt O95076 139-225).
Assay [9] has as its target PROP1 (Homo sapiens, UniProt O75360 56-141).
The target of assay [10] is HESX1 (Homo sapiens, UniProt Q9UBX0 95-180, R109Q).
Assay [11] addresses PROP1 (Homo sapiens, UniProt O75360 56-141, R99H).
For assay [12], the target named is ALX3 (Homo sapiens, UniProt O95076 139-225, L168Q).
Assay [13] addresses HESX1 (Homo sapiens, UniProt Q9UBX0 95-180, P111T).
The target of assay [14] is ALX3 (Homo sapiens, UniProt O95076 139-225, L168V).
Assay [15] has as its target PROP1 (Homo sapiens, UniProt O75360 56-141, F88S).
Assay [16] addresses HESX1 (Homo sapiens, UniProt Q9UBX0 95-180, F115L).
The target in assay [17] is ALX1 (Homo sapiens, UniProt Q15699 118-204).
Assay [18] addresses ALX3 (Homo sapiens, UniProt O95076 139-225, N203S).

Sequence of HESX1 (Homo sapiens, UniProt Q9UBX0 95-180, F115L) (Q9UBX0 95-180 F115L): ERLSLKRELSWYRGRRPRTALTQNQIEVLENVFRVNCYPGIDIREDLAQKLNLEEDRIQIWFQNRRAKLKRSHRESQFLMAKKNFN
Sequence of PROP1 (Homo sapiens, UniProt O75360 56-141) (O75360 56-141): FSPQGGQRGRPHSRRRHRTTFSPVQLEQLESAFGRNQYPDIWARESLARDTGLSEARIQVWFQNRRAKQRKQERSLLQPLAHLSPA
Sequence of HESX1 (Homo sapiens, UniProt Q9UBX0 95-180, R165K) (Q9UBX0 95-180 R165K): as the sequence (Q9UBX0 95-180 F115L) above, with L21F, R71K counted along it
Sequence of ALX3 (Homo sapiens, UniProt O95076 139-225, N203S) (O95076 139-225 N203S): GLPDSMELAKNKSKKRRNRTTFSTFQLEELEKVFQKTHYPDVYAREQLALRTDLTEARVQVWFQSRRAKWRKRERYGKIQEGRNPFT
Sequence of SHOX (Homo sapiens, UniProt O15266 103-189) (O15266 103-189): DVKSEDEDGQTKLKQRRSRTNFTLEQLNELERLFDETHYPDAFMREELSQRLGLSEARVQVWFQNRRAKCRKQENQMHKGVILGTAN
Sequence of ALX4 (Q9H161 200-286 Q225E): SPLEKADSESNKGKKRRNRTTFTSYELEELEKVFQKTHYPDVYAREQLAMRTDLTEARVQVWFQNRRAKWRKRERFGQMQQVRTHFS
Sequence of ALX1 (Homo sapiens, UniProt Q15699 118-204) (Q15699 118-204): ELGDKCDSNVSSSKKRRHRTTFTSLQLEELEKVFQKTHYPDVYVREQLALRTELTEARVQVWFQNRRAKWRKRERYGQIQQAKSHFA
Sequence of ALX1 (Homo sapiens, UniProt Q15699 118-204, L144R) (Q15699 118-204 L144R): as the sequence (Q15699 118-204) above, with L27R counted along it
Sequence of ALX3 (Homo sapiens, UniProt O95076 139-225, L168V) (O95076 139-225 L168V): as the sequence (O95076 139-225 N203S) above, with L30V, S65N counted along it
Sequence of ALX1 (Homo sapiens, UniProt Q15699 118-204, L144V) (Q15699 118-204 L144V): as the sequence (Q15699 118-204) above, with L27V counted along it
Sequence of SHOX (Homo sapiens, UniProt O15266 103-189, R173C) (O15266 103-189 R173C): as the sequence (O15266 103-189) above, with R71C counted along it
Sequence of ALX3 (Homo sapiens, UniProt O95076 139-225, N203Q) (O95076 139-225 N203Q): as the sequence (O95076 139-225 N203S) above, with S65Q counted along it
Sequence of HESX1 (Homo sapiens, UniProt Q9UBX0 95-180) (Q9UBX0 95-180): as the sequence (Q9UBX0 95-180 F115L) above, with L21F counted along it
Sequence of ALX3 (Homo sapiens, UniProt O95076 139-225) (O95076 139-225): as the sequence (O95076 139-225 N203S) above, with S65N counted along it
Sequence of HESX1 (Homo sapiens, UniProt Q9UBX0 95-180, R109Q) (Q9UBX0 95-180 R109Q): as the sequence (Q9UBX0 95-180 F115L) above, with R15Q, L21F counted along it
Sequence of MSX2 (P35548 130-214 R199I): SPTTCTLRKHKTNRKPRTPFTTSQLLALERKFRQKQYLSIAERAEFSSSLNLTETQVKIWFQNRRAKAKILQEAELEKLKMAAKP
Sequence of PROP1 (Homo sapiens, UniProt O75360 56-141, R99H) (O75360 56-141 R99H): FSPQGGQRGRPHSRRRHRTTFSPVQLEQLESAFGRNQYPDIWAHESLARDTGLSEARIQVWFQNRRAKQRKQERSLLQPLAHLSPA
Sequence of PROP1 (Homo sapiens, UniProt O75360 56-141, F88S) (O75360 56-141 F88S): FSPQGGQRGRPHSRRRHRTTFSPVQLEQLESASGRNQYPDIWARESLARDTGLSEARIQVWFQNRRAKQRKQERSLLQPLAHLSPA
Sequence of ALX3 (Homo sapiens, UniProt O95076 139-225, L168Q) (O95076 139-225 L168Q): as the sequence (O95076 139-225 N203S) above, with L30Q, S65N counted along it
Sequence of HESX1 (Homo sapiens, UniProt Q9UBX0 95-180, P111T) (Q9UBX0 95-180 P111T): as the sequence (Q9UBX0 95-180 F115L) above, with P17T, L21F counted along it

On to AATAATTA, for which the binding signal with HESX1 [1] was 13 upbm affinity estimate (log intensity, higher = more binding, comparable within an allelic series); with SHOX [2], 12.1 upbm affinity estimate (log intensity, higher = more binding, comparable within an allelic series); in the assay with ALX4 it was 13.7 upbm affinity estimate (log intensity, higher = more binding, comparable within an allelic series); with HESX1 [3], 13 upbm affinity estimate (log intensity, higher = more binding, comparable within an allelic series); with MSX2 it was 13.1 upbm affinity estimate (log intensity, higher = more binding, comparable within an allelic series); with ALX1 [4], 11.9 upbm affinity estimate (log intensity, higher = more binding, comparable within an allelic series). For the same sequence, the binding signal is 8.63 upbm affinity estimate (log intensity, higher = more binding, comparable within an allelic series) with ALX3 [5]; 9.86 upbm affinity estimate (log intensity, higher = more binding, comparable within an allelic series) in the assay with SHOX [6]; 11.7 upbm affinity estimate (log intensity, higher = more binding, comparable within an allelic series) with ALX1 [7]; 12.8 upbm affinity estimate (log intensity, higher = more binding, comparable within an allelic series) in the assay with ALX3 [8]; 11.8 upbm affinity estimate (log intensity, higher = more binding, comparable within an allelic series) in the assay with PROP1 [9]; 9.38 upbm affinity estimate (log intensity, higher = more binding, comparable within an allelic series) in the assay with HESX1 [10]. The binding signal with PROP1 [11] is 11.6 upbm affinity estimate (log intensity, higher = more binding, comparable within an allelic series); with ALX3 [12], 10.9 upbm affinity estimate (log intensity, higher = more binding, comparable within an allelic series); in the assay with HESX1 [13], 11.5 upbm affinity estimate (log intensity, higher = more binding, comparable within an allelic series); in the assay with ALX3 [14], 10.6 upbm affinity estimate (log intensity, higher = more binding, comparable within an allelic series); with PROP1 [15], 7.89 upbm affinity estimate (log intensity, higher = more binding, comparable within an allelic series); with HESX1 [16], 8.2 upbm affinity estimate (log intensity, higher = more binding, comparable within an allelic series). For the same sequence, the binding signal in the assay with ALX1 [17] is 12.5 upbm affinity estimate (log intensity, higher = more binding, comparable within an allelic series); with ALX3 [18] it was 8.7 upbm affinity estimate (log intensity, higher = more binding, comparable within an allelic series).

Consider AATTAATG, for which the binding signal with HESX1 [1] is 12.1 upbm affinity estimate (log intensity, higher = more binding, comparable within an allelic series); with SHOX [2], 11.8 upbm affinity estimate (log intensity, higher = more binding, comparable within an allelic series); in the assay with ALX4 it was 13.4 upbm affinity estimate (log intensity, higher = more binding, comparable within an allelic series); in the assay with HESX1 [3], 12.1 upbm affinity estimate (log intensity, higher = more binding, comparable within an allelic series); with MSX2, 12.5 upbm affinity estimate (log intensity, higher = more binding, comparable within an allelic series); with ALX1 [4], 11.9 upbm affinity estimate (log intensity, higher = more binding, comparable within an allelic series). Besides, the binding signal in the assay with ALX3 [5] was 8.41 upbm affinity estimate (log intensity, higher = more binding, comparable within an allelic series); with SHOX [6], 9.48 upbm affinity estimate (log intensity, higher = more binding, comparable within an allelic series); in the assay with ALX1 [7], 11.5 upbm affinity estimate (log intensity, higher = more binding, comparable within an allelic series); with ALX3 [8] it was 12.6 upbm affinity estimate (log intensity, higher = more binding, comparable within an allelic series); in the assay with PROP1 [9] it was 11.4 upbm affinity estimate (log intensity, higher = more binding, comparable within an allelic series); in the assay with HESX1 [10], 9.35 upbm affinity estimate (log intensity, higher = more binding, comparable within an allelic series). Moreover, the binding signal was 11.3 upbm affinity estimate (log intensity, higher = more binding, comparable within an allelic series) in the assay with PROP1 [11]; 10.7 upbm affinity estimate (log intensity, higher = more binding, comparable within an allelic series) in the assay with ALX3 [12]; 10.7 upbm affinity estimate (log intensity, higher = more binding, comparable within an allelic series) with HESX1 [13]; 10.3 upbm affinity estimate (log intensity, higher = more binding, comparable within an allelic series) with ALX3 [14]; 7.86 upbm affinity estimate (log intensity, higher = more binding, comparable within an allelic series) in the assay with PROP1 [15]; 7.83 upbm affinity estimate (log intensity, higher = more binding, comparable within an allelic series) in the assay with HESX1 [16]. The binding signal with ALX1 [17] was 12.5 upbm affinity estimate (log intensity, higher = more binding, comparable within an allelic series); with ALX3 [18] it was 8.55 upbm affinity estimate (log intensity, higher = more binding, comparable within an allelic series).

As to AGTAATTA, the binding signal was 13 upbm affinity estimate (log intensity, higher = more binding, comparable within an allelic series) with HESX1 [1]; 12.7 upbm affinity estimate (log intensity, higher = more binding, comparable within an allelic series) in the assay with SHOX [2]; 13.8 upbm affinity estimate (log intensity, higher = more binding, comparable within an allelic series) in the assay with ALX4; 13.1 upbm affinity estimate (log intensity, higher = more binding, comparable within an allelic series) in the assay with HESX1 [3]; 13.4 upbm affinity estimate (log intensity, higher = more binding, comparable within an allelic series) with MSX2; 12.2 upbm affinity estimate (log intensity, higher = more binding, comparable within an allelic series) with ALX1 [4]. Moreover, the binding signal with ALX3 [5] is 8.6 upbm affinity estimate (log intensity, higher = more binding, comparable within an allelic series); with SHOX [6] it was 10 upbm affinity estimate (log intensity, higher = more binding, comparable within an allelic series); in the assay with ALX1 [7], 11.8 upbm affinity estimate (log intensity, higher = more binding, comparable within an allelic series); with ALX3 [8] it was 12.8 upbm affinity estimate (log intensity, higher = more binding, comparable within an allelic series); with PROP1 [9], 11.9 upbm affinity estimate (log intensity, higher = more binding, comparable within an allelic series); with HESX1 [10], 9.52 upbm affinity estimate (log intensity, higher = more binding, comparable within an allelic series). Moreover, the binding signal in the assay with PROP1 [11] is 11.9 upbm affinity estimate (log intensity, higher = more binding, comparable within an allelic series); in the assay with ALX3 [12] it was 11 upbm affinity estimate (log intensity, higher = more binding, comparable within an allelic series); with HESX1 [13], 11.6 upbm affinity estimate (log intensity, higher = more binding, comparable within an allelic series); with ALX3 [14], 10.6 upbm affinity estimate (log intensity, higher = more binding, comparable within an allelic series); with PROP1 [15] it was 7.94 upbm affinity estimate (log intensity, higher = more binding, comparable within an allelic series); in the assay with HESX1 [16], 8.09 upbm affinity estimate (log intensity, higher = more binding, comparable within an allelic series). Also, the binding signal is 12.7 upbm affinity estimate (log intensity, higher = more binding, comparable within an allelic series) with ALX1 [17] and 8.73 upbm affinity estimate (log intensity, higher = more binding, comparable within an allelic series) with ALX3 [18].

Take GTAATTAC: the binding signal was 12.5 upbm affinity estimate (log intensity, higher = more binding, comparable within an allelic series) in the assay with HESX1 [1]; 12.4 upbm affinity estimate (log intensity, higher = more binding, comparable within an allelic series) with SHOX [2]; 13.5 upbm affinity estimate (log intensity, higher = more binding, comparable within an allelic series) with ALX4; 12.6 upbm affinity estimate (log intensity, higher = more binding, comparable within an allelic series) with HESX1 [3]; 13.2 upbm affinity estimate (log intensity, higher = more binding, comparable within an allelic series) with MSX2; 12.1 upbm affinity estimate (log intensity, higher = more binding, comparable within an allelic series) in the assay with ALX1 [4]. Further, the binding signal in the assay with ALX3 [5] was 8.56 upbm affinity estimate (log intensity, higher = more binding, comparable within an allelic series); in the assay with SHOX [6], 9.86 upbm affinity estimate (log intensity, higher = more binding, comparable within an allelic series); in the assay with ALX1 [7], 11.7 upbm affinity estimate (log intensity, higher = more binding, comparable within an allelic series); with ALX3 [8], 12.7 upbm affinity estimate (log intensity, higher = more binding, comparable within an allelic series); with PROP1 [9] it was 11.8 upbm affinity estimate (log intensity, higher = more binding, comparable within an allelic series); with HESX1 [10], 9.11 upbm affinity estimate (log intensity, higher = more binding, comparable within an allelic series). In addition, the binding signal with PROP1 [11] is 11.6 upbm affinity estimate (log intensity, higher = more binding, comparable within an allelic series); with ALX3 [12] it was 10.7 upbm affinity estimate (log intensity, higher = more binding, comparable within an allelic series); with HESX1 [13], 11 upbm affinity estimate (log intensity, higher = more binding, comparable within an allelic series); in the assay with ALX3 [14] it was 10.2 upbm affinity estimate (log intensity, higher = more binding, comparable within an allelic series); with PROP1 [15], 8.06 upbm affinity estimate (log intensity, higher = more binding, comparable within an allelic series); in the assay with HESX1 [16], 7.87 upbm affinity estimate (log intensity, higher = more binding, comparable within an allelic series). Moreover, the binding signal is 12.5 upbm affinity estimate (log intensity, higher = more binding, comparable within an allelic series) with ALX1 [17] and 8.69 upbm affinity estimate (log intensity, higher = more binding, comparable within an allelic series) in the assay with ALX3 [18].
